CSC inhib = blocks cancer stem cells. inhibition, % at 7.5 µM. hit rate 1.1% among 300,000. AID 2717. cancer stem cell-like cells viability, luminescence; in the data active = inhibition above about 75%; inconclusive = no clear call, values can overlap the other calls; tested in HMLE shEcad cells
Mdm2 MdmX PPI = inhibitors of human Mdm2/MdmX interaction; inhibition, % at 8 µM; hit rate 3% among 330,000; AID 485346; O15151+Q00987; SaOS-2 split-luciferase Mdm2/MdmX complementation, luminescence;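 active = inhibition of at least 50% at 8 µM in the primary screen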
Target sequence (O15151 whole entry, looked up): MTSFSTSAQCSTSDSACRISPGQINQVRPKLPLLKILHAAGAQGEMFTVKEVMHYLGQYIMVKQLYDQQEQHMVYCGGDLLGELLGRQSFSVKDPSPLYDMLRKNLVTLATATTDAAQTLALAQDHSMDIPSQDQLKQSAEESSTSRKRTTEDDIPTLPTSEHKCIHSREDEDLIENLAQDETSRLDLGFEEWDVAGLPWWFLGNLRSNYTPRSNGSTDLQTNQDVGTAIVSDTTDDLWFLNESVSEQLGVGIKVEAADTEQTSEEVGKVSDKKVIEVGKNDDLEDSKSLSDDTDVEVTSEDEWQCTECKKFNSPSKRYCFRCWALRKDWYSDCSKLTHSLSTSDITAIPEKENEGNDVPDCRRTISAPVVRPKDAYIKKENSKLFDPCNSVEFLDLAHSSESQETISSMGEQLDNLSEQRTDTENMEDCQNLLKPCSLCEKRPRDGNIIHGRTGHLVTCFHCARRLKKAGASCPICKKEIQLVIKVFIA
Target sequence (Q00987 whole entry, looked up): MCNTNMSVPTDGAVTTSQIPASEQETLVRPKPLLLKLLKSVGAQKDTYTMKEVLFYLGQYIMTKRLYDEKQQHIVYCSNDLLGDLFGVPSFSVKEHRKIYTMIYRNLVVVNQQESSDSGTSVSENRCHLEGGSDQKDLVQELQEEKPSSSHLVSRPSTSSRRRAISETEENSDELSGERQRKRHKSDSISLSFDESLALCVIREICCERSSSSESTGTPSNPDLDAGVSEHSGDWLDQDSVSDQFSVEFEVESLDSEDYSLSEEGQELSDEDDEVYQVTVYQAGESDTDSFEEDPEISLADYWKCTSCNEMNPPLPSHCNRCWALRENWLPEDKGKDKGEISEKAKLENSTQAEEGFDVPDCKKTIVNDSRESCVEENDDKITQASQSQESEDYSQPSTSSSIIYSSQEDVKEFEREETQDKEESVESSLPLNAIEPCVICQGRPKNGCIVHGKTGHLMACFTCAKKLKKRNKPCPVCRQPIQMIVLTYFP
Beta apoptosis = blocks beta cell apoptosis. protection from apoptosis, % (concentration not given with the values). INS-1E cytokine-induced death, ATP luminescence, 48 h; percent of positive-control rescue, neutral wells zero. hit rate 0.8% among 300,000;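 active = Every replicate reaches about 75%, or at least half do and their mean reaches it too, limit read from the data; inconclusive = At least half of replicates reach the limit but their mean does not; inactive = Under half of replicates reach the limit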;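 note: 0% = cytokine-treated negative control wells and 100% = positive control rescue; higher means more ATP so stronger rescue from cytokine killing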
SKKanGAS inh = inhibitors of SKKanGAS S. pyogenes growth in kanamycin (SK-promoter or general growth effect); hit rate 1.3% among 300,000; inhibition, % at 7.5 µM; BacTiter-Glo, 6 h; AID 1662;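 active = mean replicate score, as percent of positive control median, at least 50; inconclusive = mean below 50 but one replicate at or above 50; inactive = mean and every replicate below 50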;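 note: strain carries kanamycin resistance gene driven by streptokinase promoter and grows in 40 µg/ml kanamycin; loss of luminescence reflects streptokinase promoter inhibition or plain growth inhibition; 0% = median of DMSO wells and 100% = positive control at its reference dose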
NR3A LBD binder = modulates the human NR3A ligand-binding domain | Tm shift relative to glycine control, % at 25 µM | hit rate 2.5% among 340,000 | NR3A LBD differential scanning fluorimetry, Tm shift; 0% = protein alone, 100% = glycine-bound protein;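 active = melting temperature shift of at least 10% of the positive control shift, at one fixed dose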
MPTP block = blocks calcium-induced mitochondrial swelling; hit rate 1.4% among 360,000; isolated mouse mitochondria, Ca2+ swelling absorbance, 30 min; AID 602449; inhibition, % at 10 µM;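 active = inhibition of 50% or more, scaled per plate between neutral and stimulator controls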;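 note: 0% = DMSO wells given calcium and 100% = 1 mM EGTA wells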
Numbers without * were called inactive; ? = inconclusive; . = no result shown. Hits are enriched below; roughly 6.9% of the tested compounds scored in any of these assays.

SMILES | CSC inhib | Mdm2 MdmX PPI | Beta apoptosis | SKKanGAS inh | NR3A LBD binder | MPTP block
O=C(NCc1ccccc1)C1(c2cccc(F)c2)CCCC1 | -11 | -2 | -6 | 4 | -2 | 2
Cn1ncc(Br)c1C(=O)Nc1ccc(Cl)cn1 | -12 | 6 | 1 | 7 | 13* | 6
CCOC(=O)c1ccc(CC2S/C(=C(\C#N)C(C)=O)NC2=O)cc1 (stereo not drawn) | 12 | 4 | -1 | 16 | -6 | 1
Cc1ccc(CNC(=O)C(=O)NCC2OCCN2C(=O)c2cccs2)cc1 (stereo not drawn) | -3 | -27 | 2 | 3 | 15* | 3
O=C(NC(=S)Nc1nc(-c2ccccc2)cs1)c1cccs1 | 5 | 4 | 1 | -7 | 28* | 2
CN(Cc1ccc(F)cc1)C(=O)C(Cc1ccccc1)NC(=O)c1ccccc1 (stereo not drawn) | -5 | 16 | 5 | 3 | -2 | -1
O=C(COc1ccccc1Br)NCCC1=CCCCC1 | . | 10 | 1 | . | 3 | 0
Cc1cn(-c2cc(C(=O)Nc3ccc(C)c(NC(=O)C(=O)c4c[nH]c5ccccc45)c3)cc(C(F)(F)F)c2)cn1 | 131* | 46 | 16 | 68* | 12* | 2
CCN(c1ccccc1)S(=O)(=O)c1ccc(C(=O)Nc2nnc(C3CC3)o2)cc1 | 32 | 39 | 3 | 78* | -8 | 0
NC(=S)NCc1cccnc1 | -5 | -25 | 3 | 0 | 1 | 2
COc1cc(C(=O)OCC(=O)Nc2cc(C)on2)ccc1OCc1ccccc1Cl | 9 | 13 | -7 | 13 | 8 | 1
CC(C)(C)c1ccc(OCCC(=O)NNC(=O)c2ccncc2)cc1 | 1 | 4 | -2 | 4 | 0 | 0
COc1ccc2c(c1)cc(C(=O)N/N=C/c1c(O)c(C(=O)O)cc3ccccc13)n2C | -18 | 7 | -1 | 10 | 11* | 2
CC(C)=CCC/C(C)=C/Cc1c(O)ccc(C(=O)/C=C/c2ccc(O)cc2)c1O | 121* | 36 | -1 | 106* | 29* | 2
CC(C)CN(C(=O)COC(=O)CCc1nc2ccccc2s1)c1c(N)n(Cc2ccccc2)c(=O)[nH]c1=O | -7 | 8 | 3 | -3 | -3 | 0
NC(=NCCc1c[nH]c2ccccc12)NC(=O)c1ccc(Cl)cc1 | 43 | 9 | -7 | -2 | 24* | 4
O=C(OCc1ccccc1)/C(=C/c1ccccc1Cl)NC(=O)c1ccco1 | 29 | 23 | 7 | 31 | 15* | 1
O=C(Cn1ncc2c3ccccc3n(Cc3cccc(Cl)c3)c2c1=O)NCc1ccccn1 | -8 | 19 | -5 | -8 | 0 | -2
O=C(Nc1ccc(-c2nc3ccccc3o2)cc1)c1ccc2c(c1)OCO2 | 0 | -4 | 9 | 1 | 25* | -3
Cc1nc2ccc(NC(=O)c3nn(C(C)C)c(=O)c4ccccc34)cc2s1 | -6 | 3 | 0 | 5 | 17* | 1
COc1ccc(C2CC(c3ccccc3OC(C)=O)=NN2C(=O)/C=C/c2ccccc2)cc1 (stereo not drawn) | -4 | -2 | 23 | 24 | -1 | 3
CCC(C)n1c(-c2cccs2)nc2nc3ccccc3nc21 (stereo not drawn) | 64* | 20 | 4 | 1 | -2 | -2
O=C1C(Cl)=C(Nc2ccc3cn[nH]c3c2)C(=O)c2ccccc21 | 109* | . | 110* | 73* | 3 | 4
Cc1cccc(C)c1NC(=O)CN(C)C(=O)CC1Sc2ccccc2NC1=O (stereo not drawn) | -4 | 11 | -3 | -4 | 1 | -1
CCOc1ccc(-c2nnn(CC(=O)NCc3ccc(C)cc3)n2)cc1 | -4 | 29 | 2 | -16 | -5 | -2
SMILES | CSC inhib | Mdm2 MdmX PPI | Beta apoptosis | SKKanGAS inh | NR3A LBD binder | MPTP block
C/C(=N\NC(=O)c1cc(C2CC2)nc2ccccc12)c1ccc(C)s1 | -5 | 24 | -3 | -4 | -1 | -2
CCCCn1c(CCCNC(=O)c2ccco2)nc2ccccc21 | -4 | -1 | . | 53* | 0 | 0
COc1ccc(CCC(=O)Nc2ccc(S(=O)(=O)N3CCOCC3)cc2)cc1OC | . | . | . | . | . | 0
Nc1cc(-c2ccc(Br)cc2)nc2cc(-c3ccccc3)nn12 | . | -38 | -7 | 40 | 34* | 3
COc1ccc(/C(N)=N/OC(=O)c2cccs2)cc1OC | -12 | -11 | -4 | -6 | 22* | 0
Cc1c(Cl)cccc1NC(=O)c1cc(-c2ccccc2O)n[nH]1 | 39 | -13 | -1 | -3 | 9 | 27
Cc1ccc(NC(=O)/C(=C/c2cccc(Br)c2)NC(=O)c2ccco2)cc1 | -11 | 19 | -16 | 4 | -5 | 1
CCCCOC(=O)CSc1nc(N)c(C#N)c(-c2ccc(OCC)cc2)c1C#N | 14 | -3 | -3 | -2 | -9 | 0
CC(C)C[C@@]12C(=O)N(c3cccc(F)c3)C(=O)N1[C@H](c1ccc(Br)cc1)[C@@H]1C(=O)N(C(C)(C)C)C(=O)[C@@H]12 | 12 | 28 | 4 | 9 | -6 | 0
O=C(Nc1ccc(-c2nc3ccccc3o2)cc1)c1ccc(N2C(=O)C3C4C=CC(C4)C3C2=O)cc1 (stereo not drawn) | -7 | 41 | 3 | 12 | 18* | 3
COc1cccc(/C=N/NC(=O)CNC(=O)c2cccs2)c1O | 26 | 14 | 86* | -2 | -1 | 1
Cc1ccc(-c2n[nH]c(S(C)(=O)=O)c2C#N)cc1 | -9 | 20 | 1 | -2 | 23* | 3
C/C(=N\N=C(/N)SC1CC(=O)N(c2ccc(Cl)cc2)C1=O)c1cccs1 (stereo not drawn) | 26 | 13 | 8 | 26 | 18* | 2
COc1ccc(-c2sc3ccc(OC)cc3c2C#CCCO)cc1 | 99* | 11 | 7 | 97* | 1 | 2
CC(C)(C)c1cc(C(=O)N/N=C/c2ccc(F)cc2)n(-c2ccccc2)n1 | 59 | 13 | 9 | 1 | -2 | 2
O=C(CSc1nnc(-c2ccc3c(c2)OCO3)n1-c1ccccc1)c1ccccc1 | . | -3 | -12 | 5 | 16* | 3
FC(F)Sc1nc(-c2ccccc2)c(-c2ccccc2)n1C(F)F | 26 | 22 | -4 | 9 | 18* | 0
NC(=O)c1ccc(NC(=O)c2cnc3ccccc3n2)cc1 | -4 | -20 | 9 | -3 | 16* | 1
N#Cc1ccc(Cl)cc1NC(=O)CSc1nc2nc(-c3cccs3)cc(C(F)(F)F)c2c(=O)[nH]1 | 14 | 17 | 0 | 55* | . | .
COc1ccccc1-c1cc(-c2cc(Cl)ccc2O)n[nH]1 | 23 | 9 | 13 | 14 | 2 | 0
NNC(=O)c1cc2c(s1)-c1cc(Cl)ccc1SC2 | 24 | 32 | 3 | 10 | 1 | 2
Cc1cccc(S(=O)(=O)c2c(N)n(/N=C/c3cccnc3)c3nc4ccccc4nc23)c1 | -8 | 5 | 5 | 32 | 45* | 0
CCN(CC)CCn1c(=N)n(CC(O)COc2ccccc2)c2ccccc21 (stereo not drawn) | -3 | 30 | 12 | 1 | -4 | 0
CCn1c2ccccc2c2cc(NC(=O)c3cccc([N+](=O)[O-])c3)ccc21 | 88* | 21 | 15 | 1 | 17* | 3
CCCOc1ccc(C(=O)Nn2c(C)nc3ccccc3c2=O)cc1 | 7 | 3 | 1 | 4 | 11* | -1
CCOc1ccc(NC2=C(Cl)C(=O)N(C3CCCCC3)C2=O)cc1 | -7 | 4 | 6 | 0 | 17* | 1
Cc1nc(NC(=O)CN2CC(C)OC(C)C2)sc1C(=O)N(C)C (stereo not drawn) | -3 | 22 | -9 | 2 | 0 | -1
Cc1ccc(C2CC(c3ccc(Cl)cc3)n3nc(N)nc3N2)cc1 (stereo not drawn) | 16 | -17 | 0 | 7 | 1 | -3

Bioassay records from PubChem BioAssay.
